From PubChem BioAssay (NCATS)
Where “and” joins values, the source holds several entries; their conditions need not be identical. Equal entries are not always repeated. Records with an inconclusive call do not appear. Calls of active or inactive are those of the source. Unless noted, calls follow the shape of the dose curve; as a rule, active = well fitted curve in the direction sought with a large enough effect; inconclusive = small, poorly fitted or top-dose-only effect, or another doubt; inactive = no such curve, though single readings can be large; an effect the other way counts as inactive or inconclusive.

Tests used:
[1] = Stat Signaling Pathway (AID 446; active = well fitted curve in either direction with a large enough effect, not every such curve was filed as active;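 also: ME-180 cervical cancer cells given 40 pM IL-6 alongside compound; SIE-controlled beta-lactamase reporter measured as 460/530 nm FRET emission ratio; % is scaled to controls: 0 for no effect and ±100 for the full control effect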); details: ME-180 (cervical carcinoma) SIE beta-lactamase reporter, IL-6 stimulated, 5 h
How it was run: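 IL-6/STAT signaling read in ME-180 cells via an SIE beta-lactamase reporter. Stimulus was 40 pM IL-6 (its AC50) for 5 hrs, so both activation and inhibition register.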

[2] = target: Glucocorticoid receptor (Homo sapiens) (UniProt P04150); assay: GR-GFP Redistribution (AID 450;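 active = compounds whose dose series gives a full or clear partial fitted curve of increased nuclear translocation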; also: potency is read from the fitted curve at half-maximal effect); details: U2OS GR-GFP nuclear translocation, laser cytometry, 2 h
Sequence of Glucocorticoid receptor (Homo sapiens) (P04150 whole entry, looked up, the tested form may be a part): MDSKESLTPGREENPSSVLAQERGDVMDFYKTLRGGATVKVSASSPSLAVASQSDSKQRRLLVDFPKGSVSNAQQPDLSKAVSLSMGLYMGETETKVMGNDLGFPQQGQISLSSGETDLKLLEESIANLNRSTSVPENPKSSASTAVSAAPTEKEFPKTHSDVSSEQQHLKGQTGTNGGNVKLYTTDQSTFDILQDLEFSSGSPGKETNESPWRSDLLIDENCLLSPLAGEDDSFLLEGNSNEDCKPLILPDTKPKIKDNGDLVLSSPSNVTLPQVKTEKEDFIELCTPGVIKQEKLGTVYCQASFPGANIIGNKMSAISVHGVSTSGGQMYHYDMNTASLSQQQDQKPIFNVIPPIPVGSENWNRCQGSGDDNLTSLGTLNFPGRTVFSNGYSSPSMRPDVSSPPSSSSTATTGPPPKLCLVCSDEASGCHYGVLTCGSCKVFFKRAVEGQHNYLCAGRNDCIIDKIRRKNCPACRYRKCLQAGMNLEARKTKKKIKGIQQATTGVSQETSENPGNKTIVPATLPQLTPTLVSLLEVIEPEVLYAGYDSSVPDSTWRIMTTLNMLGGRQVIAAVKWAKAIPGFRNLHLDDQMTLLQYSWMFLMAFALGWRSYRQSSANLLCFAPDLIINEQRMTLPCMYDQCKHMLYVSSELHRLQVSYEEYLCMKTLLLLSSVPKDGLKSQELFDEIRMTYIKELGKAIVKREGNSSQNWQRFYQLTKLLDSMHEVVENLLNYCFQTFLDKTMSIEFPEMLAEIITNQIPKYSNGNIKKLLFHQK

[3] = target: Glucocorticoid receptor (Homo sapiens) (UniProt P04150); assay: GR-EFC Redistribution (AID 451; calls by dose curve; also: potency is read from the fitted curve at half-maximal effect); details: CHO-K1 GR-EFC translocation, beta-gal luminescence, 2 h
How it was run: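 CHO-K1 cells stably expressing nuclear-localized β-gal enzyme acceptor and GR fused C-terminally to the enzyme donor fragment; ligand-driven nuclear translocation restores β-gal by complementation. Compounds titrated up to 46 uM final, 2 h at 37 °C; luminescence read.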

[4] = target: Mitogen-activated protein kinase 10 (Mus musculus) (UniProt Q61831); assay: JNK3 AlphaScreen Assay (AID 530; active = well fitted curve in either direction with a large enough effect, not every such curve was filed as active;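 also: kinase came from lysate of stimulated human HepG2 cells; signal reports phosphorylation of biotinylated GST-cJun 1-79 at Ser73 with 10 µM ATP; % is scaled to controls: 0 for no effect and ±100 for the full control effect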); details: JNK3 lysate, c-Jun phosphorylation; series mostly up to 57.1 µM
How it was run: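 JNK3 came from HepG2 lysates pre-activated with IL-1beta and TNF-alpha and phosphorylated biotinylated GST-cJun (1-79) at 10 uM ATP, pH 7.6, room temperature. Compounds were titrated. AlphaScreen signal used anti-phospho-cJun (Ser73) antibody.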

[5] = Cell Viability - NIH 3T3 (AID 541); details: NIH 3T3 cell viability, qHTS; activity change, negative = cytotoxicity: at 92.2 µM (top of the series); also: nearly all actives have a fitted effect of over 25% in size; also: potency is read from the fitted curve at half-maximal effect;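 as to activity change, negative = cytotoxicity: plate controls were DMSO alone for no effect and tamoxifen positive control for full effect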
How it was run: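 NIH 3T3 mouse embryo fibroblasts (1000 cells/well) were plated in complete medium and treated with compound for 40 hr at 37 °C. Viability was read as intracellular ATP by CellTiter-Glo luminescence; AC50 values came from Hill-equation fits of concentration-response data.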

[6] = Cell Viability - HUV-EC-C (AID 542); details: HUV-EC-C endothelial cell viability, qHTS; series mostly up to 92.2 µM; also: nearly all actives have a fitted effect of over 35% in size; also: potency is read from the fitted curve at half-maximal effect; as to activity change, negative = cytotoxicity: % is scaled to controls: 0 for no effect and ±100 for the full control effect
How it was run: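 HUV-EC-C normal human vascular endothelial cells, 1000 cells/well, pre-incubated 5 hr at 37 °C, then exposed to compounds for 40 hr at 37 °C in complete medium. Viability measured as intracellular ATP by CellTiter-Glo luminescence; AC50 from Hill fits.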

[7] = Cell Viability - SH-SY5Y (AID 544); details: SH-SY5Y neuroblastoma cell viability; viability change, negative = cytotoxic: at 92.2 µM (top of the series); also: nearly all actives have a fitted effect of over 55% in size; also: potency is read from the fitted curve at half-maximal effect;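 as to viability change, negative = cytotoxic: 0% = DMSO alone and -100% = 100 µM tamoxifen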
How it was run: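 Human neuroblastoma SH-SY5Y cells (1500/well) in complete medium were exposed to compounds for 40 hr at 37 °C; intracellular ATP was then quantified by CellTiter-Glo luminescence after 20 min at room temperature. AC50 came from Hill-equation concentration-response fits.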

[8] = Cell Viability - Renal Proximal Tubule (AID 545); details: renal proximal tubule cells viability, primary cells of rat origin; activity change, negative = cytotoxicity: at 91.7 µM (top of the series); also: nearly all actives have a fitted effect of over 40% in size; also: potency is read from the fitted curve at half-maximal effect;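 as to activity change, negative = cytotoxicity: 0% = DMSO only and -100% = 100 µM tamoxifen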
How it was run: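 Luminescent ATP signal (CellTiter-Glo) served as the viability read-out after 40 hr compound exposure of freshly isolated rat proximal tubule cells at 37 °C. Concentration-dependent ATP loss was fitted with the Hill equation to give AC50.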

[9] = Cell Viability - N2a (AID 540); details: N2a mouse neuroblastoma cell viability; activity change, negative = cytotoxicity: at 92.2 µM (top of the series); also: nearly all actives have a fitted effect of over 45% in size; also: potency is read from the fitted curve at half-maximal effect;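 as to activity change, negative = cytotoxicity: plate controls were DMSO alone for no effect and tamoxifen control for full effect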
How it was run: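 Mouse neuroblastoma N2a cells (1500/well) were preincubated 5 hr at 37 °C, then exposed to compounds for 40 hr at 37 °C in complete medium. Viability was read as intracellular ATP by CellTiter-Glo luminescence; AC50 from Hill fits.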

[10] = Cell Viability - H-4-II-E (AID 543); details: H-4-II-E rat hepatoma viability; series mostly up to 92.2 µM; also: nearly all actives have a fitted effect of over 35% in size; also: potency is read from the fitted curve at half-maximal effect
How it was run: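 Rat hepatoma H-4-II-E cells (1500/well) were plated, incubated 5 hr at 37 °C, then exposed to compounds for 40 hr at 37 °C. Cellular ATP was read by CellTiter-Glo luminescence; AC50 came from Hill-equation fits of concentration-response data.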

O=C(c1cc(O)c(O)c([N+](=O)[O-])c1)c1ccccc1F
inactive: activity, negative = inhibition ([1]; at 38 µM (top of the series)) -12.2% | Potency [2] > 46 µM | Potency [3] > 46 µM

Nc1ccc(C(=O)O)c(O)c1
inactive: activity, negative = inhibition ([1]; at 17.2 µM (top of the series)) 7.35% and -0.89% | Potency [2] > 20.6 µM

Clc1ccc(N2CCN(Cc3c[nH]c4ncccc34)CC2)cc1
inactive: activity, negative = inhibition ([1]; at 38 µM (top of the series)) -44.5% | Potency [2] > 46 µM | Potency [3] > 46 µM

COc1cccc(C(=O)NCCN2CCN(c3ccc(Cl)cc3)CC2)c1
inactive: activity, negative = inhibition ([1]; at 38 µM (top of the series)) 0.921% | Potency [2] > 46 µM | Potency [3] > 46 µM

O=c1[nH]c2cc([N+](=O)[O-])c([N+](=O)[O-])cc2[nH]c1=O
inactive: activity, negative = inhibition ([1]; at 38 µM (top of the series)) 21% | Potency [2] > 46 µM | Potency [3] > 46 µM | Potency [4]

O=C(O)c1cc(=O)c2ccccc2[nH]1
inactive: Potency [2] > 46 µM | Potency [3] > 46 µM | Potency [4]

O=S(=O)(c1cccc2c(I)cccc12)N1CCCNCC1
inactive: Potency [2] > 46 µM | Potency [3] > 46 µM | Potency [4]

Oc1ccccc1O
active: Potency [5] 1.26 µM | Potency [7] 10 µM
inactive: Potency [2] > 46 µM | Potency [3] > 46 µM | Potency [4] | Potency [6] | activity change, negative = cytotoxicity [8] -24.1%

N.N.O=C(O)C1(C(=O)O)CCC1.[Pt]
inactive: Potency [4]

CN(C)c1ccc(N=NS(=O)(=O)O)cc1
inactive: Potency [4] | Potency [6] | activity change, negative = cytotoxicity [8] 12.3%
active: Potency [9] 31.6 µM | Potency [10] 0.126 µM

Nc1nc2ccc([N+](=O)[O-])cc2s1
inactive: Potency [4] | Potency [6]

Nc1ccc(O)c([N+](=O)[O-])c1
inactive: Potency [4] | Potency [6] | Potency [10] | activity change, negative = cytotoxicity [8] 0.95%
active: Potency [5] 25.1 µM

c1ccc2sc(SSc3nc4ccccc4s3)nc2c1
inactive: Potency [4] | Potency [9] | Potency [5] | Potency [6] | Potency [10] | Potency [7] | activity change, negative = cytotoxicity [8] -1.46%

N=c1ccn2c(n1)O[C@H]1[C@H](O)[C@@H](CO)O[C@H]12
inactive: Potency [2] > 46 µM | Potency [3] > 46 µM | Potency [4]

N=C(N)SCCc1ccc(CCSC(=N)N)cc1
inactive: Potency [2] > 46 µM | Potency [3] > 46 µM | Potency [4]

O=C1CN(/N=C/c2ccc([N+](=O)[O-])o2)C(=O)N1
active: Potency [9] 31.6 µM | activity change, negative = cytotoxicity [5] -97.7%
inactive: Potency [4] | Potency [6]

O=C(O)/C=C\C(=O)O
inactive: Potency [4] | Potency [9] | Potency [5] | Potency [6] | Potency [10] | Potency [7] | activity change, negative = cytotoxicity [8] -6.17%

O=C(O)c1cc(O)c(O)c(O)c1
active: activity change, negative = cytotoxicity [5] -98.1%
inactive: Potency [4] | Potency [9] | Potency [6] | activity change, negative = cytotoxicity [8] -19.1%

C#C[C@]1(O)CC[C@H]2[C@@H]3CCc4cc(O)ccc4[C@H]3CC[C@@]21C
inactive: Potency [4] | Potency [9] | Potency [5]
active: Potency [10] 20 µM | Potency [7] 31.6 µM

NCCO
inactive: Potency [9] | Potency [5] | Potency [6] | Potency [10] | activity change, negative = cytotoxicity [8] -3.73%

CCCCCCCCCCCCCCCCCC(=O)O
inactive: Potency [4] | Potency [9] | Potency [5] | Potency [6] | Potency [10] | Potency [7] | activity change, negative = cytotoxicity [8] -6.5%

CN(C)c1ccc(C(=C2C=CC(=[N+](C)C)C=C2)c2ccccc2)cc1
active: Potency [9] 0.0316 µM | Potency [5] 0.2 µM | Potency [6] 6.31 µM | Potency [10] 0.0794 µM | Potency [7] 0.1 µM | Potency [8] 0.2 µM
inactive: Potency [2] > 46 µM | Potency [3] > 9.22 µM | activity change, negative = inhibition [4] -22.8% [at 11.4 µM]

CN(C)CCC(c1ccc(Cl)cc1)c1ccccn1 (configuration not stated)
inactive: Potency [4] | Potency [9] | Potency [5] | Potency [6] | Potency [10] | Potency [7] | activity change, negative = cytotoxicity [8] -6.06%

Nc1ccc([N+](=O)[O-])cc1O
inactive: Potency [4] | Potency [6] | Potency [10] | Potency [7] | activity change, negative = cytotoxicity [8] -10.2%
active: Potency [5] 20 µM

O=Nc1ccc2oc(=O)ccc2c1
inactive: Potency [2] > 46 µM | Potency [3] > 46 µM | Potency [4]
